Autofluor Jurkat = autofluorescence counter-screen for VLA-4 integrin assays; Jurkat cells, compound autofluorescence, flow cytometry; hits give high values; 1 = vehicle-only cell background; fluorescence ratio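 (tested at 10 µM compound in the well)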; hit rate 0.61% among 24,000;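 active means fluorescence ratio above 2.44, which is 1 plus 3 SD of all ratios; inconclusive means signal too bright to measure linearly, ratio around 10 or more; inactive means fluorescence ratio below 2.44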;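 further: green fluorescence of cells measured with 488 nm excitation and 530 nm emission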
VLA-4 antagonist = blocks LDV-FITC ligand binding to Mn2+-activated human VLA-4 integrin; AID 529; hit rate 0.2% among 24,000; Jurkat cells, LDV-FITC binding with Mn2+, flow cytometry; 100% = Mn2+-driven binding gain fully reversed; inhibition, % at 10 µM (by protocol);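 active means inhibition above 50%; inconclusive means compound itself fluorescent, judged against control cell fluorescence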
VLA-4 allo ag = allosterically activates the human VLA-4 integrin; P13612; Jurkat cells, LDV-FITC binding, flow cytometry; activation, % at 10 µM (by protocol); 24,000 tested, under 10 active; AID 528;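 active means fluorescent ligand binding to cells raised by more than 40% of the manganese-induced maximum; inconclusive means compound's own fluorescence above 85% of the ligand control signal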
Prostate diff = activators of LNCaP prostate cell differentiation; hit rate 0.56% among 24,000; AID 795; side scatter shift, % at 10 µM; flow cytometry side scatter, 4 d;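 active means side scatter shift above 30%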;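 further: androgen-responsive LNCaP prostate cancer cells in charcoal-stripped serum medium; higher shift means more granular cells and more differentiation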
FPR ligand = human FPR ligand, with FPRL1 counter-screen; P21462; FPR-expressing cells, fluorescent ligand binding, flow cytometry; inhibition, % (test concentration not listed); hit rate 0.74% among 24,000; AID 440
FPRL1 ligand = ligands of human FPRL1, also counter-screen for FPR ligands | P25090 | FPRL1-expressing cells, fluorescent ligand binding inhibition, flow cytometry | inhibition, % (concentration not given with the values) | hit rate 0.3% among 24,000 | AID 441
Target sequence (P25090 whole entry, looked up): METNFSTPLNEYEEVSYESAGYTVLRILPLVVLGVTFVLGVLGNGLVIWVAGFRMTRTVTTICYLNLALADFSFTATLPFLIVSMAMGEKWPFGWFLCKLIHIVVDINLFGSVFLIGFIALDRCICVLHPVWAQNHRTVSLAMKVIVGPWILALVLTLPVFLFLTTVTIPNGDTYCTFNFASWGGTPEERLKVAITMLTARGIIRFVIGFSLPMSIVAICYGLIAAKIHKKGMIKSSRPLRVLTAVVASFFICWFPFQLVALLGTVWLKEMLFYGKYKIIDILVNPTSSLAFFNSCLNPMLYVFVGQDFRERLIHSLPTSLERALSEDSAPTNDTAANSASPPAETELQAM
Hits are given with their value; . = inactive; ? = inconclusive; / = not tested or not shown. Only some compounds are listed: those with a hit (about 2.4% of all), similar ones and a draw of the others. Unless noted, no stated cut-off is given here; in the data, active means inhibition above about 30%; inconclusive means no clear call, values can overlap the other calls; inactive means below that.

SMILES	Autofluor Jurkat	VLA-4 antagonist	VLA-4 allo ag	Prostate diff	FPR ligand	FPRL1 ligand
CCN1CCN(C(c2cccs2)C(C)NS(=O)(=O)c2ccc(Br)cc2)CC1 (configuration not stated)	.	.	.	32	.	.
CCC(C)(C(=O)NC1CCCCC1)N(Cc1ccco1)C(=O)c1ccc2c(c1)OCO2 (configuration not stated)	.	.	.	.	.	.
CCOC(=O)N1CCC(NC(=O)c2cc(C)c3c(C)nn(-c4ccccc4)c3n2)CC1	.	.	.	.	.	.
CC(=O)NC(Cc1cc(C)ccc1C)C(=O)N1CCN(C(=O)Nc2ccc(C(C)=O)cc2)CC1 (configuration not stated)	.	.	.	.	35	.
O=C(NCc1ccccn1)C1CCN(S(=O)(=O)N2CCCC2)CC1	.	.	.	.	.	.
CCN(CC)CCNC(=O)c1cc2c(-c3ccc(Cl)cc3)nn(C)c2s1	.	?	?	40	.	.
Cn1c2ccccc2c(=O)n2c(=O)c3ccccc3cc12	.	.	.	.	.	.
Cc1ccc(C)c(C(=O)N(Cc2nc(-c3ccc(Cl)cc3)no2)C(C)C)c1	.	.	.	.	.	.
Cc1n[nH]c(C)c1S(=O)(=O)N1CCCC(C(=O)NCc2cccs2)C1 (configuration not stated)	.	.	.	.	.	.
COc1cccc(N2C(=O)C3ON(c4ccccc4)C(c4cccs4)C3C2=O)c1 (configuration not stated)	.	?	?	.	39	.
Cc1c(C(=O)NCc2ccc3c(c2)OCO3)oc2ccc(S(=O)(=O)N3CCC(C)CC3)cc12	.	.	.	.	.	.
COc1cccc(C2C=C(c3cccs3)Nc3ncnn32)c1OC (configuration not stated)	.	.	.	.	.	.
Clc1cccc(-c2nnc3sc(-c4ccccc4)nn23)c1	.	.	.	32	.	.
COc1ccc(NC(=O)CSc2ccccn2)cc1OC	.	.	.	.	.	.
O=C(Cc1coc(-c2ccc(F)cc2)n1)NC1CCCCC1	.	.	.	.	.	.
O=C(COc1ccc(S(=O)(=O)N2CCCC2)cc1Cl)NC1CC1	.	.	.	36	.	.
COc1cccc(OCC(=O)Nc2c(C(=O)Nc3ccc(OC)cc3OC)oc3ccccc23)c1	.	.	.	36	.	.
CCCC(=O)Nc1cc(-c2cn3cccnc3n2)ccc1OC	.	.	.	.	.	47
CC(C)N=c1cc2n(-c3ccc(Cl)cc3)c3ccccc3nc-2cc1Nc1ccc(Cl)cc1	3.9	?	?	.	.	.
Cn1c(=O)oc2cc(S(=O)(=O)N3CCC(C(=O)NCC4COc5ccccc5O4)CC3)ccc21 (configuration not stated)	.	.	.	.	31	.
O=S(=O)(c1cnc[nH]1)N1CCc2ccccc21	3.1	?	?	.	?	33
COc1ccc(Cl)cc1N1CCN(CCNC(=O)Nc2ccccc2C)CC1	.	.	.	45	.	.
COc1ccc(-c2nc(C(N)=O)c3[nH]c(=O)n(-c4cccc(Cl)c4)c3n2)cc1OC	4.5	?	?	.	.	.
Cc1ccc(-c2nc(NC(=O)CSc3nnnn3-c3ccccc3)ns2)cc1	.	51	.	.	.	.
COc1ccc(NC(=O)CCc2ccccc2)cc1NC(=O)c1ccco1	.	.	.	.	.	.
SMILES	Autofluor Jurkat	VLA-4 antagonist	VLA-4 allo ag	Prostate diff	FPR ligand	FPRL1 ligand
COc1ccc(C2C=C(c3ccc(Br)s3)Nc3ncnn32)cc1OC (configuration not stated)	3.3	?	?	.	.	.
Cc1ccsc1C1C2=C(CC(C)(C)CC2=O)Nc2ncnn21 (configuration not stated)	.	.	.	.	36	.
C=CCOC(=O)c1sc(N2C(=O)c3oc4ccccc4c(=O)c3C2c2ccco2)nc1C (configuration not stated)	.	.	.	.	.	.
COc1ccc(CCN(C)CCCC(C#N)(c2ccc(OC)c(OC)c2)C(C)C)cc1OC (configuration not stated)	.	.	.	.	.	.
Cc1nc2c(-c3ccc(F)cc3)c(C)nn2c(C)c1CCC(=O)NC(C)CCc1ccco1 (configuration not stated)	.	.	.	.	44	.
COc1ccc(-n2c(=O)c3c4c(sc3n3c(C)nnc23)CCCC4)cc1	.	.	.	.	.	.
CC(=O)N1CCc2cc(S(=O)(=O)NC(CC(C)C)C(=O)N3CCc4ccccc4C3)ccc21 (configuration not stated)	.	.	.	.	.	.
CCOc1cc(NC(=O)c2ccco2)c(OCC)cc1NC(=O)CCc1ccc(OC)cc1	.	.	.	.	33	.
Cc1cccc(-c2noc(CN(C(=O)c3c(-c4ccccc4Cl)noc3C)C(C)C)n2)c1	.	59	.	.	.	.
CCOc1ccccc1NC(=O)C1CCN(S(=O)(=O)c2cccc3cccnc23)CC1	.	.	.	.	.	.
c1ccc(CCNc2nc3ccccc3n3nnnc23)cc1	9.2	?	?	.	.	.
O=C(CSc1nnc2c3cc(F)ccc3nc(-c3ccccc3)n12)N1CCOCC1	.	.	.	.	.	.
Cc1c2c(n3c(nc4ccccc43)c1C#N)N(Cc1ccccn1)CC2	.	.	.	/	.	.
COc1ccc(-c2c(=O)n(OCc3ccccn3)c3ccccc3[n+]2[O-])cc1OC	2.5	?	?	.	.	.
N#Cc1cccc(NC(=O)NCCc2c[nH]c3ccccc23)c1	.	?	?	.	.	.
COc1ccc(CCNC(=O)c2ccn[nH]2)cc1OC	.	.	.	.	.	.
CC1CCN(S(=O)(=O)c2ccc3c(c2)oc(=O)n3CC(=O)NCc2ccc3c(c2)OCO3)CC1	.	.	.	.	39	.
COc1ccc(-n2c(Cc3cccn3C)nnc2SCC(=O)Nc2ccc(Cl)cc2)cc1	.	.	.	.	56	.
Cc1cccc(-n2nc3c(c2NC(=O)c2ccco2)CSC3)c1C	.	.	.	.	96	.
COc1ccc2c(c1)C(=O)N(c1ccccc1OC)C(=O)C2	6.3	?	?	.	.	.
CCOc1ccccc1NC(=O)Cn1nnc(C(=O)Nc2ccccc2Cl)c1N	.	?	?	.	.	.
Cn1cnc2c(sc3nc(N4CCOCC4)c4c(c32)CC(C)(C)OC4)c1=O	.	.	.	.	.	.
CC(=O)c1c(C)[nH]c(C(=O)N2CCN(C(=O)c3ccco3)CC2)c1C	.	?	?	.	.	.
Cc1ccc(N(C(=O)c2cccs2)C2C=CS(=O)(=O)C2)cc1 (configuration not stated)	.	.	.	.	.	.
CCOC(=O)c1ccc(Oc2cc(C)nc(SC)n2)cc1	.	.	.	.	.	.
COc1ccc(NC(=O)c2nc[nH]c2C(=O)Nc2ccccc2C)cc1	.	?	.	.	.	.
CCn1c2ccccc2c2nnc(SCC(=O)NC(C(=O)OC)C(C)C)nc21 (configuration not stated)	.	.	.	.	.	.
